# Calls of active or inactive are those of the source. Unless noted, no rule for the calls is given here.
# What was measured:
# [1] = HepG2 liver cancer cell viability effects, profiling panel, resazurin fluorescence, 24 h, PK04 Diversity Set (AID 1172); details: higher = more signal
# [2] = basal S. cerevisiae growth modulation, no modifier, primary screen, OD600, strain BY4716, 24 h, basal condition (AID 1173); details: OD600, 24 h, higher = more signal, called active from +8 up or from −8 down
# [3] = MM1S myeloma cell viability, profiling panel, resazurin fluorescence, basal, 24 h, PK04 Diversity Set (AID 1174); details: higher = more signal, called active from +8 up or from −8 down;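 also: MM1S multiple myeloma cell line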
# [4] = molecular target: Dihydroorotate dehydrogenase (quinone), mitochondrial (Plasmodium falciparum (isolate 3D7)) (UniProt Q08210); assay: PfDHODH enzyme inhibitors, primary screen, biochemical, C-terminal His tag, absorbance 600 nm (AID 1175); details: DCIP absorbance 600 nm, higher = more signal, called active from +8 up or from −8 down;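 also: recombinant parasite enzyme with a five histidine tag at its C terminus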
# Sequence of Dihydroorotate dehydrogenase (quinone), mitochondrial (Plasmodium falciparum (isolate 3D7)) (Q08210 whole entry, looked up): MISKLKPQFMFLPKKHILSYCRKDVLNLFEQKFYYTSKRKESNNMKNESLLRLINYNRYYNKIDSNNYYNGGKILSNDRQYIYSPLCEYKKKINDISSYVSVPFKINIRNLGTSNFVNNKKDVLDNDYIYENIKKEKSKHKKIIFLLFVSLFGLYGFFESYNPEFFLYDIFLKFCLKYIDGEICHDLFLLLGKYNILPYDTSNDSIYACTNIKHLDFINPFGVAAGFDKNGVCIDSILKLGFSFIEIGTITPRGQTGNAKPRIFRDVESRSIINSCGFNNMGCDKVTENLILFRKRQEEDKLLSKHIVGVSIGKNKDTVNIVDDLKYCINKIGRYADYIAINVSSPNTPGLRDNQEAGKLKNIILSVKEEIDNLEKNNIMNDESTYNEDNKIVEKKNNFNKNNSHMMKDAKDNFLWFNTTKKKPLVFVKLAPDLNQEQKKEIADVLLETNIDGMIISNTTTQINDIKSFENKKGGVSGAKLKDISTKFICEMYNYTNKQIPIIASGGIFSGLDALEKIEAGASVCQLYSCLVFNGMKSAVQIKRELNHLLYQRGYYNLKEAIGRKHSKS
# [5] = P. aeruginosa biofilm formation inhibitors, primary screen, strain PAO1, LB-PBS medium, absorbance 600 nm (AID 1176); details: P. aeruginosa PAO1 growth/biofilm, A600, 12 h; higher = more signal
# [6] = S. cerevisiae RM11-1a growth modifiers, primary screen, strain RM11-1a, OD600, basal, 24 h (AID 1177); details: OD600, 24 h, higher = more signal, called active from +8 up or from −8 down;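 also: cultures grown under basal conditions with no added stressor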
# [7] = E. coli acrAB mutant growth effects, primary screen, E. coli filamentation inducers, strain DRC39, OD650, 24 h (AID 1178); details: higher = more signal, called active from +8 up or from −8 down;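 also: growth measured as culture turbidity by optical density at 650 nm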
# [8] = E. coli acrAB mutant growth effects, primary screen, E. coli filamentation inducers, strain DRC39, OD650, 48 h (AID 1179);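 also: screen aims at cell division blockers that make cells filament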; details: E. coli DRC39 delta-acrAB growth, higher = more signal, called active from +8 up or from −8 down
# [9] = RPMI8226 myeloma cell viability, profiling panel, resazurin fluorescence, basal, 24 h, PK04 Diversity Set (AID 1180); details: higher = more signal;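 also: RPMI8826 multiple myeloma cell line at 5000 cells per well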
# [10] = molecular target: E3 ubiquitin-protein ligase XIAP (Homo sapiens) (UniProt P98170); assay: XIAP binders, primary screen, biophysical, small-molecule microarray, fluorescence 635 nm (AID 1181); details: small-molecule microarray binding, higher = more signal;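 also: score merges 667 nm emission and signal to noise over triplicate slides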
# Sequence of E3 ubiquitin-protein ligase XIAP (Homo sapiens) (P98170 whole entry, looked up): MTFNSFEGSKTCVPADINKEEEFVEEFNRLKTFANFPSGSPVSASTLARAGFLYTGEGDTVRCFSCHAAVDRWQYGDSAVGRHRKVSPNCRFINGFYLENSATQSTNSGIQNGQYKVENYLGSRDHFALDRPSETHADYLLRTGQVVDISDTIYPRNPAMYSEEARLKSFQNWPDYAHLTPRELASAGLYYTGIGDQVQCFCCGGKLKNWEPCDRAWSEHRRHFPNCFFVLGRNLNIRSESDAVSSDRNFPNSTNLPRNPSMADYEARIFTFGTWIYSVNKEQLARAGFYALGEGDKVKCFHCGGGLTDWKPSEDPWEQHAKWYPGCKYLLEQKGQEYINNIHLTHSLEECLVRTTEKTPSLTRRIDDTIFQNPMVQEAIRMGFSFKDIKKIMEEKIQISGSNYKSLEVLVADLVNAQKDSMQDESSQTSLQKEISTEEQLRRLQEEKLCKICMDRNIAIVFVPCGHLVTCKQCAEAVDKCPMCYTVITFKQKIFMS
# [11] = test system: XIP peptide (Xip251-270) binding; assay: small-molecule binders of XIP peptide, primary screen, biochemical, small-molecule microarray, fluorescence 635/667 nm, 0.1 µg/mL protein (AID 1182); details: fluorescent protein binding, 635 nm, higher = more signal, called active from +8 up or from −8 down
# [12] = test system: XIP peptide (Xip251-270); assay: small-molecule binders of XIP peptide, primary screen, biochemical, small-molecule microarray, fluorescence 635/667 nm, 0.5 µg/mL protein (AID 1183); details: small-molecule microarray binding, fluorescence 635 nm; higher = more signal
# [13] = Plasmodium falciparum growth inhibition, primary screen, strain 3D7, DAPI fluorescence, 100 nL (AID 1184);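 also: parasites grown inside human red blood cells in medium with human serum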; details: P. falciparum 3D7 growth, 3 d, higher = more signal
# [14] = molecular target: Homeobox protein Hox-A13 (Mus musculus) (UniProt Q62424); assay: inhibitors of HoxA13-DNA binding, primary screen, biochemical, fluorescence polarization, labeled oligonucleotide (AID 1185); details: 15 min, higher = more signal, called active from +8 up or from −8 down
# Sequence of Homeobox protein Hox-A13 (Mus musculus) (Q62424 whole entry, looked up): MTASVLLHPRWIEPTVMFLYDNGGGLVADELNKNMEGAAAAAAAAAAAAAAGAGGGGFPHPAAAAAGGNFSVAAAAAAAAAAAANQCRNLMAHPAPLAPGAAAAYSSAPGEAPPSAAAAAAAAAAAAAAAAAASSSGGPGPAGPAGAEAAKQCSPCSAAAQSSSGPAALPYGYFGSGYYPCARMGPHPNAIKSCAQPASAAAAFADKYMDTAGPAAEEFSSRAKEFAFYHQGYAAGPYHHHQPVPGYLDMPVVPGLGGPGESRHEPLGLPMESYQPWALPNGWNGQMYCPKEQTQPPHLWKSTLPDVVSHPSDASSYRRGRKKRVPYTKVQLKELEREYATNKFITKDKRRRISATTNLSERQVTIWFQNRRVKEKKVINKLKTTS
# [15] = inhibitors of hydroxyurea-induced Chk1 phosphorylation, primary screen, imaging, HeLa, phospho-Chk1 antibody, percent positive cells (AID 1186); details: hydroxyurea-induced phospho-Chk1 immunofluorescence imaging, higher = more signal
# [16] = inhibitors of hydroxyurea-induced Chk1 phosphorylation, primary screen, imaging, HeLa, phospho-Chk1 nuclear intensity (AID 1187); details: hydroxyurea-induced phospho-Chk1 immunofluorescence imaging, higher = more signal
Structure (SMILES),z-score [1],z-score [2],z-score [3],composite z-score [4],z-score [5],z-score [6],z-score [7],z-score [8],z-score [9],composite z-score [10],composite z-score [11],composite z-score [12],z-score [13],z-score [14],z-score [15],z-score [16]
COC(=O)[C@@]1(Cc2ccccc2)[C@H]2c3cc(C(=O)N(C)C)n(CCc4c[nH]c5ccc(O)cc45)c3C[C@H]2CN1C(=O)c1ccccc1,0.236,0.412 (inactive),-1.18 (inactive),-0.568 (inactive),1.07 (inactive),-0.438 (inactive),0.117 (inactive),0.29 (inactive),-1.27,-0.0261,1.44 (inactive),0.818,-1.59,-5.16 (inactive),-0.996 (inactive),-0.844 (inactive)
C[C@H]1C2[C@H](Cc3ccccc3)NC(=O)[C@]23C(=O)NCC(=O)N2CCC[C@H]2C(=O)NC/C=C/CCC/C=C/C3[C@@H]2O[C@]12C (some centres not stated),-1.11,-1.17 (inactive),-0.111 (inactive),-0.0305 (inactive),-0.578 (inactive),-0.0879 (inactive),1.2 (inactive),0.601 (inactive),0.277,-0.152,-0.416 (inactive),-0.56,-1.48,-3.96 (inactive),0.0614 (inactive),0.0823 (inactive)
O=C1C2C=CC(C(O)c3c(F)cccc3Cl)N(Nc3ccccc3F)C2C(=O)N1c1ccccc1 (configuration not stated),-0.269,-0.796 (inactive),-0.819 (inactive),-0.303 (inactive),0.447 (inactive),0.824 (inactive),-0.0281 (inactive),0.729 (inactive),-0.144,-0.0749,0.433 (inactive),0.811,0.562,-0.377 (inactive),0.486 (inactive),0.435 (inactive)
NC(=O)N1C(=O)C2C(C1=O)C1C=C(CCCO)C2C(C2CC2)N1Cc1cc2c(cc1Br)OCO2 (configuration not stated),-0.437,-1.85 (inactive),-0.264 (inactive),-0.659 (inactive),-0.778 (inactive),-0.492 (inactive),-0.298 (inactive),-0.562 (inactive),-0.46,0.0479,-0.0845 (inactive),-0.102,1.74,-7.26 (inactive),0.207 (inactive),0.727 (inactive)
COC(=O)[C@]1(Cc2ccccc2)N=C(c2ccc(OCCCO)cc2)O[C@@H]1c1ccccc1N=[N+]=[N-],-2.66,-1.45 (inactive),-4.47 (inactive),1.16 (inactive),1.69 (inactive),0.285 (inactive),0.2 (inactive),-1.19 (inactive),-7.02,0.336,0.062 (inactive),0.685,-2.27,-2.66 (inactive),-0.566 (inactive),-0.724 (inactive)
COCCCNC(=O)[C@@]1(CCS(=O)(=O)c2ccccc2)N=C(c2ccc(OCCCO)cc2)O[C@H]1c1ccccc1N=[N+]=[N-],0.531,-0.865 (inactive),-0.368 (inactive),-0.396 (inactive),-0.385 (inactive),-0.488 (inactive),1.28 (inactive),0.863 (inactive),-0.264,-0.005,1.26 (inactive),0.839,-2.72,-3.94 (inactive),-0.662 (inactive),-0.624 (inactive)
COCCOC(=O)N1C(=O)[C@@]2(c3cc(C#CC4(O)CCCCCC4)ccc31)[C@H](C(=O)Nc1nc3ccccc3s1)[C@H]1C(=O)O[C@H](c3ccccc3)[C@H](c3ccccc3)N1[C@@H]2c1ccc(OCCO)cc1,-0.0451,1.16 (inactive),-0.584 (inactive),0.901 (inactive),2.69 (inactive),3 (inactive),-0.451 (inactive),-0.976 (inactive),-0.523,0.0073,-0.148 (inactive),0.712,-1.71,0.447 (inactive),-0.086 (inactive),-0.0454 (inactive)

# Reference: PubChem BioAssay
